Measured values reported in PMC4336329 (PLoS ONE, 2015).
The campaign covered roughly 310,000 compounds. About 2,200 (0.71%) showed an effect of 50% or more. Effects have a minus sign here. The list comes from a sample in which strong results are over-represented; it also holds similar structures and randomly drawn compounds.

molecular target: human ether-à-go-go-related gene (hERG) potassium channel (human, UniProt Q12809); assay: primary screen, population patch clamp on CHO cells stably expressing hERG; higher = less effect of the substance
Sequence (Q12809 whole entry, looked up): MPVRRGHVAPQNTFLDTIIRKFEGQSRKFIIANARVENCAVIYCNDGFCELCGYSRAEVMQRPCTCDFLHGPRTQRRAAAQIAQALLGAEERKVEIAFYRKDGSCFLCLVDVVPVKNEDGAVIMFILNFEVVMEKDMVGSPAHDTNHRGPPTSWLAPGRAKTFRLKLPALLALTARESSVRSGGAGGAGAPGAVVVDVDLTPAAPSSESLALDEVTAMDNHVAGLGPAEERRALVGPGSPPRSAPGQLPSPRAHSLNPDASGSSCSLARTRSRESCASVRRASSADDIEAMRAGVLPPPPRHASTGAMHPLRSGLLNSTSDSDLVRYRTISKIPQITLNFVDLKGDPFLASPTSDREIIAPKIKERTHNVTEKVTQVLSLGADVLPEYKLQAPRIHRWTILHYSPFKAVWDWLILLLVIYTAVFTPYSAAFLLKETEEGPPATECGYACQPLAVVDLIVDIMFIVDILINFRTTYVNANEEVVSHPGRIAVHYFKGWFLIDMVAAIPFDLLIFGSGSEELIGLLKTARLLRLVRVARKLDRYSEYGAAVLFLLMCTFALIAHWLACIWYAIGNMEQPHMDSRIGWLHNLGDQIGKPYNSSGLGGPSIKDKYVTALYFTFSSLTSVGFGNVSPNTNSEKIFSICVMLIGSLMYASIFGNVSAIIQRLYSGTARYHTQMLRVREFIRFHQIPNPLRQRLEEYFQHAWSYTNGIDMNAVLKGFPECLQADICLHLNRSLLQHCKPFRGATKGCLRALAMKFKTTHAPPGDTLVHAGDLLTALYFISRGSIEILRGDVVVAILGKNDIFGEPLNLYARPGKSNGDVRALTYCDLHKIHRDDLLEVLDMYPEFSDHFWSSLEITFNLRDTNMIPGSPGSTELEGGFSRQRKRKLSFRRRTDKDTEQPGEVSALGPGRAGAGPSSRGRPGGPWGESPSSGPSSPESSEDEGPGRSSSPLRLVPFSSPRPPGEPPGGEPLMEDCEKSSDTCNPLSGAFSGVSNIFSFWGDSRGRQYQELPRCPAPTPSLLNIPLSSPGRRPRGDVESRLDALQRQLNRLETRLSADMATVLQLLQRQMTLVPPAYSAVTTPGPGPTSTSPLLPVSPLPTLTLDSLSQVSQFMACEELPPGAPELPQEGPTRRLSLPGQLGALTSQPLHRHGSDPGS

Structure (SMILES) | hERG current change (%, negative = inhibition) at 1uM
CCOC(=O)/C(=C/Nc1ccc(F)c(F)c1)[N+](=O)[O-] | 13%
CC(C)C(C(=O)C=[N+]=[N-])N1C(=O)c2ccccc2C1=O (centres unmarked) | 11.2%
O=C(NCCN1CCN(C(=O)c2ccc([N+](=O)[O-])cc2)CC1)C(=O)Nc1ccc(F)cc1 | -84.3%
COCC(=O)N1CCCC(C(=O)c2ccc(-c3ccccc3)cc2)C1 (centres unmarked) | 0.927%
Clc1ccc2c(NCc3ccco3)ncnc2c1 | -1.55%
COc1ccc(N2CCN(C(=O)CSc3ccccc3)CC2)cc1 | 12.7%
CCOc1ccc(CN2CCN(Cc3c[nH]c4ccccc34)CC2)cc1.O=C(O)C(=O)O | -85.8%
CC(C(=O)N(C)Cc1ccccc1)N1CCN(C/C=C/c2ccccc2)CC1 (centres unmarked) | -73.5%
CCOC(=O)c1c(NC(=S)Nc2ccc(Cl)cc2)sc2c1CCN(C)C2 | -57.4%
COc1ccc(-c2n[nH]c(C)c2-c2ccc(Cl)cc2)c(O)c1 | 10.2%
C/C(=N\NC(=O)C(O)(c1ccccc1)c1ccccc1)c1ccc(NC(=O)CCCC(=O)O)cc1 | 11.3%
COCc1ccc(C(=O)N(C)CC2CCCN(CCc3ccc(OC)cc3)C2)o1 (centres unmarked) | -38.5%
COc1ccc(N2CC(C(=O)N3CCC4(CC3)CC(=O)c3ccccc3O4)CC2=O)cc1 (centres unmarked) | -34.8%
Cc1ccccc1NC(=O)C1CCN(c2cc(-c3ccccc3)nc3ncnn23)CC1 | 5.72%
Cc1nc(C)n(CC(O)COc2ccc3ccccc3c2)n1 (centres unmarked) | -0.527%
O=C1NC(=Nc2cccc([N+](=O)[O-])c2)SC1(CO)CO | 2.12%
COc1ccc(-c2[nH]ncc2CN2CCC(OCc3cccnc3)CC2)c(F)c1 | -10.6%
O=C(NCCCn1ccnc1)/C(=C/c1ccco1)NC(=O)c1ccco1 | -10.2%
CSc1nnc(-c2ccc(O)cc2)n1C | -1.62%
COc1cc2c(C(=O)N3CCCc4ccccc43)cn(C)c(=O)c2cc1OC | 7.48%
Cc1ccc(S(=O)(=O)N(CC(O)CN(C)C)c2ccccc2)cc1.Cl (centres unmarked) | -43.8%
CCCn1c(N2CCN(Cc3ccc(Cl)cc3)CC2)nc2ccccc21.Cl | -4.77%

Structure (SMILES) | hERG current change (%, negative = inhibition) at 1uM
CN(C(=O)c1ccc(Cl)cc1)C1=CCCCC1CCC#N (centres unmarked) | 0.644%
COC(=O)[C@@H]1C[C@]2(OC(=O)c3ccccc3)C=CC(=O)C[C@@H]2N1C(=O)OCc1ccccc1 | 11.9%
CCc1ccccc1NC(=O)Nc1c(C)n(C)n(-c2ccccc2)c1=O | -14.2%
COc1ccc(N(CC(=O)O)S(=O)(=O)c2cccnc2)cc1 | 14.2%
CC(OC(=O)c1cccc(-n2cnnn2)c1)c1nc2ccccc2c(=O)[nH]1 (centres unmarked) | 7.2%
O=C(NCc1cccnc1)/C(=C/c1ccc(Cl)cc1)NC(=O)c1ccccc1 | -60.8%
CCOC(=O)C1=C(OCc2ccc(Cl)cc2)C2C=C(C)C=CC2N=C1 (centres unmarked) | -18.1%
CC[C@H]1CN(C)C[C@@]2(C(=O)OC)Cc3c([nH]c4ccccc34)C(=O)C[C@@H]12 | 10.5%
Cn1c(SCC(=O)NCCc2ccccc2)ncc(C(=O)Nc2ccc(F)cc2)c1=O | 12.5%
O=C(CNC(=O)c1ccccc1O)N/N=C/c1ccccn1 | 4.2%
O=C(O)CCn1c2c(c3ccccc31)CCCC2 | 19.5%
COc1cc(O)c(C(CCN2CCCC(C)C2)c2ccc3c(c2)OCO3)c(OC)c1 (centres unmarked) | -84.1%
COc1ccc(C2C(C(=O)N3CCN(c4ccccn4)CC3)CCC(=O)N2c2ccc(OC)cc2)cc1 (centres unmarked) | -0.548%
CCC12CCCN3CCc4c(n(c5ccccc45)C(O)(C(=O)OC)C1)C32 (centres unmarked) | -2.18%
CC(=O)c1ccc(N2CCN(CC(=O)Nc3ccccc3C(=O)NC3CC3)CC2)c(F)c1 | -5.91%
CCC(C)n1c(=N)c(C#N)cc2c(=O)n3cccc(C)c3nc21 (centres unmarked) | -16.6%
Cc1c(CCOC(=O)CC23CC4CC(CC(C4)C2)C3)sc[n+]1CC(=O)c1ccccc1.[Br-] | -6.04%
C=CCN(CC=C)C(=O)C(=O)c1ccn(-c2c(C)csc2C(=O)OC)c1 | -59.3%
Cc1cc(N2C(=O)C(O)=C(C(=O)c3cccs3)C2c2ccc(F)cc2)no1 (centres unmarked) | 14.8%
Cc1ccc(OCC(O)Cn2c(=N)n(Cc3ccccc3)c3ccccc32)cc1.Cl (centres unmarked) | -61%
Cc1ccc2nc3c(cc(C(=O)NCCc4ccccc4)c(=N)n3CCCN3CCOCC3)c(=O)n2c1 | -77.5%
COC(=O)c1cc2occc2n1CC(=O)Nc1ccc(OC)c(OC)c1OC | 11.1%
